Measurements reported in paper PMC5540273 (PLoS ONE, 2017).

Legend:
Conditions in all cases: concentration: 1 μM, replicates: in singlicate; n = 1
[1] = system: DYRK1B
[2] = system: DYRK2
[3] = system: EGFR
[4] = system: EIF2AK1
[5] = system: EPHA1
[6] = system: EPHA2
[7] = system: EPHA3
[8] = system: EPHA4
[9] = system: EPHA5
[10] = system: EPHA6
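Note: KINOMEscan kinase panel screen.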

SMILES | %Inh [1] | %Inh [2] | %Inh [3] | %Inh [4] | %Inh [5] | %Inh [6] | %Inh [7] | %Inh [8] | %Inh [9] | %Inh [10]
COC(=O)Nc1nc2ccc(Oc3ccc(NC(=O)Nc4cc(C(F)(F)F)ccc4F)cc3)cc2n1C.Cl [GW692089] | 26% | 0% | 0% | 0% | 36% | 75% | 26% | 65% | 0% | 84%
COc1cccc(C(=O)Nc2cccc(Oc3ccc4nc(NC(=O)C5CC5)cn4n3)c2)c1 | 19% | 9% | 78% | 0% | 42% | 98.7% | 62% | 79% | 57% | 68%
O=C(O)C(F)(F)F.O=C(O)C(F)(F)F.O=c1[nH]ccc2nc(N[C@@H]3CCCNC3)nc(Nc3ccc(S(=O)(=O)N4CCOCC4)cc3)c12 [GSK2177277] | 0% | 59% | 45% | 21% | 25% | 28% | 98.9% | 57% | 32% | 62%
Cc1ccc(S(=O)(=O)Nc2ccc(Nc3nccc(Nc4cccc5[nH]ncc45)n3)cc2)cc1 [GSK581271] | 0% | 12% | 42% | 0% | 66% | 21% | 0% | 13% | 0% | 0%
Nc1ncc(-c2ccc3nccc(-c4ccncc4)c3c2)cc1S(=O)(=O)N1CCOCC1 [GSK1627798] | 0% | 21% | 18% | 0% | 4% | 4% | 0% | 0% | 0% | 5%
NCCCC(NC(=O)c1cc(Br)c(-c2ccnc3[nH]ccc23)s1)c1ccccc1.O=C(O)C(F)(F)F.O=C(O)C(F)(F)F (stereo not shown) [GSK1287544] | 22% | 37% | 4% | 0% | 6% | 0% | 0% | 11% | 5% | 18%
CC(C)c1nc(-c2cccc(NS(=O)(=O)c3c(F)cccc3F)c2F)c(-c2ccnc(Nc3ccc(N4CCOCC4)nc3)n2)s1 [GSK2008607] | 0% | 16% | 94.3% | 66% | 98.9% | 86% | 69% | 74% | 0% | 94.7%
C[C@@H]1CC[C@@H](C(=O)Nc2ccccc2)CN1c1cc(-c2ccc3c(N)n[nH]c3c2)nc(N)n1 [GSK2286062] | 0% | 3% | 43% | 0% | 1% | 17% | 2% | 0% | 0% | 0%
COC(=O)Nc1nc2cc(Oc3ccc(NC(=O)Nc4cc(C(F)(F)F)ccc4F)cn3)ccc2[nH]1.Cl.Cl [GW681170] | 12% | 0% | 12% | 5% | 64% | 92.3% | 47% | 81% | 43% | 91%
Cc1cccc(Nc2nc(N[C@H]3CCNC3)ncc2C(N)=O)c1.Cl [GSK2197149] | 12% | 32% | 50% | 22% | 0% | 0% | 45% | 8% | 0% | 7%
O=C(Nc1n[nH]c2nc(-c3ccc(O)cc3)ccc12)C1CC1 [SB-710363] | 65% | 97.2% | 0% | 0% | 0% | 0% | 16% | 3% | 0% | 17%
c1ccc(-c2n[nH]cc2Nc2ccnc3ccccc23)nc1 [GW694077] | 100% | 90% | 15% | 0% | 0% | 0% | 0% | 4% | 0% | 0%
Cl.Cl.NCC(C(=O)Nc1cc(Br)c(-c2ccnc3[nH]ccc23)s1)c1ccccc1 (stereo not shown) [GSK1269851] | 33% | 78% | 27% | 0% | 83% | 4% | 48% | 28% | 0% | 32%
COc1cc(Nc2nccc(-c3c(-c4cccc(NC(=O)c5c(F)cccc5F)c4)nn4ncccc34)n2)cc(OC)c1OC [GSK327238] | 33% | 16% | 100% | 0% | 86% | 71% | 42% | 65% | 0% | 49%
COc1ccc(Nc2nccc(NCCNC(=O)c3cc4ccccc4s3)n2)cc1 [GSK1379896] | 0% | 5% | 19% | 0% | 0% | 8% | 0% | 0% | 0% | 0%
CN1CCN(CCCNc2nccc(-c3c(-c4ccc(F)cc4)nn4cc(C(F)(F)F)ccc34)n2)CC1 [GW621581] | 0% | 4% | 23% | 0% | 42% | 0% | 0% | 1% | 0% | 8%
c1ccc(-c2cnc3nccnn23)cc1 [AH20685] | 5% | 3% | 14% | 0% | 0% | 11% | 0% | 0% | 0% | 0%
Nc1n[nH]c2cnc(-c3ccccc3)cc12 [SB-642124] | 75% | 88% | 38% | 4% | 26% | 16% | 0% | 12% | 0% | 6%
O=C(Nc1ccccc1F)NC1CCN(c2ccnc(Nc3ccc(F)cc3)n2)CC1 [GSK1379800] | 12% | 0% | 47% | 0% | 0% | 0% | 0% | 5% | 0% | 5%

SMILES | %Inh [1] | %Inh [2] | %Inh [3] | %Inh [4] | %Inh [5] | %Inh [6] | %Inh [7] | %Inh [8] | %Inh [9] | %Inh [10]
Cc1ccc(F)c(C(=O)Nc2cccc(-c3nn4ccccc4c3-c3ccnc(Nc4cccc(F)c4)n3)c2)c1F [GSK361061] | 0% | 5% | 99.1% | 9% | 32% | 26% | 25% | 20% | 1% | 32%
Cn1cc(-c2ccc3c(c2)CCN3C(=O)Cc2cccc(F)c2)c2c(N)ncnc21 [GSK2603358] | 1% | 4% | 35% | 87% | 16% | 0% | 0% | 7% | 0% | 15%
CSc1cccc2c(-c3ccncn3)c(-c3ccc(F)cc3)nn12 [GW514786] | 0% | 12% | 70% | 0% | 18% | 7% | 0% | 0% | 0% | 0%
CN(C)Cc1ccc(-c2ccc3c(Nc4ccc(Oc5ccccn5)cc4)ccnc3c2)o1 [GW567148] | 0% | 0% | 53% | 0% | 79% | 1% | 0% | 60% | 0% | 53%
COc1cc(Nc2ncc3c(C)nc(-c4cc5ccccc5[nH]4)n3n2)cc(OC)c1OC [GW869516] | 81% | 0% | 0% | 0% | 41% | 49% | 7% | 46% | 16% | 0%
COCCOCCOc1cc2ncc3c4ccc(C#N)cc4[nH]c3c2cc1OC | 72% | 70% | 12% | 0% | 15% | 33% | 0% | 23% | 11% | 25%
COc1cc(Nc2nccc(N3CCC(NC(=O)Nc4cccc(C(C)=O)c4)C3)n2)cc(OC)c1OC (stereo not shown) [GSK1379753] | 67% | 21% | 22% | 0% | 5% | 0% | 0% | 3% | 0% | 8%
Cl.NC(=O)c1cccc(Nc2nccc(Nc3ccc(Oc4c(Cl)cccc4Cl)c(Cl)c3)n2)c1 [GW659009] | 0% | 6% | 99.5% | 13% | 0% | 0% | 0% | 0% | 0% | 0%
Nc1ncnc2c1nc(-c1ccccc1)n2-c1ccccc1 [SKF-97293] | 6% | 25% | 7% | 20% | 22% | 0% | 0% | 30% | 13% | 28%
O=C(Nc1cccc(-c2nn3ccccc3c2-c2ccnc(Nc3cccc(C(F)(F)F)c3)n2)c1)c1c(F)cccc1F [GSK292658] | 1% | 3% | 98.2% | 0% | 5% | 8% | 0% | 5% | 0% | 7%
CCn1c(-c2nonc2N)nc2c(C#CC(C)(C)O)nc(OC[C@H](N)c3ccccc3)cc21 [GSK943949] | 0% | 9% | 12% | 0% | 2% | 5% | 0% | 0% | 0% | 0%
COc1ccc(CNC(=O)NC2CCN(c3ccnc(Nc4ccc(F)cc4)n3)CC2)cc1 [GSK1379788] | 0% | 0% | 13% | 0% | 7% | 1% | 1% | 0% | 0% | 0%
Clc1ccc(-c2nn3ncccc3c2-c2ccnc(Nc3ccc4c(c3)OCCO4)n2)cc1 [GW829116] | 0% | 0% | 84% | 0% | 0% | 0% | 0% | 12% | 19% | 34%
CC(=O)N1CCN(c2ccc(Nc3nccc(-c4sc(C(C)C)nc4-c4cccc(NS(=O)(=O)c5cccc(Cl)c5)c4)n3)cn2)CC1 [GSK1660437] | 0% | 11% | 86% | 19% | 71% | 3% | 0% | 0% | 99.6% | 32%
COc1ccc(-c2coc3ccc(-c4nnc(SCc5ccc(OC)c(C(F)(F)F)c5)o4)cc23)cc1 | 0% | 14% | 0% | 5% | 0% | 2% | 0% | 8% | 18% | 17%
c1ccc(Oc2ccc(Nc3ccnc4cc(-c5ccc(CNCCN6CCOCC6)o5)ccc34)cc2)nc1 [GW567145] | 0% | 15% | 39% | 0% | 72% | 12% | 17% | 0% | 0% | 0%
Cl.c1ccc(-c2ccc3c(Nc4ccc5[nH]ccc5c4)ccnc3c2)nc1 [GW440138] | 0% | 0% | 89% | 0% | 48% | 1% | 8% | 0% | 0% | 54%
FC(F)(F)c1ccc(/C=C/c2cncnc2Nc2ccc3[nH]c(Cc4ccccc4)nc3c2)cc1 [GW709199] | 31% | 0% | 46% | 0% | 10% | 12% | 0% | 0% | 0% | 0%
